Screening results (PubChem)
TDP1 cell noCPT = qHTS for Inhibitors of human tyrosyl-DNA phosphodiesterase 1 (TDP1): qHTS in cells in absence of CPT. AID 686978, 2013. DT40 Tdp1-/- hTDP1 cells, no CPT, ATP luminescence, 48 h. Potency, µM (highest dose often 46.2 µM), for the others: at the top dose activity change, negative = growth inhibition, hits mostly inhibitors. 420,000 compounds, 15% hits; also: nearly all actives have a fitted effect of over 55% in size
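Growth kinetics read by CellTiter-Glo luminescence after ≥48 hr at 37 °C. Cells: DT40 Tdp1-/- stably carrying human TDP1, 400 per well, compound exposure in the absence of CPT (DMSO vehicle).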
ELG1 repair inh = qHTS screen for small molecules that inhibit ELG1-dependent DNA repair in human embryonic kidney (HEK293T) cells expressing luciferase-tagged ELG1 | AID 504467, 2011 | HEK293T ELG1-luciferase reporter, luminescence, 16 h; DNA damage induced by 5-fluorouridine | 330,000 compounds, 2.3% hits | Potency, µM (series often up to 46.1 µM), for the others: at the top dose activity change, negative = inhibition, hits mostly inhibitors; also: nearly all actives have a fitted effect of over 55% in size
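Quantitative HTS, concentration-response format. 2,000 cells/well co-treated with 5-fluorouridine and compound, 16 hr in 5% CO2 at 37 °C; ONE-Glo luminescence read after 30 min.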
TDP1 cell CPT = qHTS for Inhibitors of human tyrosyl-DNA phosphodiesterase 1 (TDP1): qHTS in cells in presence of CPT; chicken DT40 Tdp1-/-;hTDP1 cells + 20 nM CPT, ATP luminescence, 48 h; Potency, µM (top dose mostly 46.2 µM), for the others: top-dose activity change, negative = growth inhibition, actives largely listed as inhibitors; 420,000 compounds, 12% hits; AID 686979, 2013; also: nearly all actives have a fitted effect of over 55% in size
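Cell growth measured by CellTiter-Glo luminescence after a minimum 48 h, 37 C compound exposure with 20 nM CPT in Tdp1-knockout DT40 cells stably expressing hTDP1, seeded 400/well; qHTS titration format.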
RORg inh = qHTS for inhibitors of ROR gamma transcriptional activity; AID 2551, 2010; Potency, µM (series often up to 53.6 µM), for inactives: at the top dose activity change, negative = inhibition, actives largely listed as inhibitors; Drosophila S2 Gal4-RORgamma UAS-luciferase reporter, 20 h; 310,000 compounds, 5.4% hits; Nuclear receptor ROR-gamma (Mus musculus), P51450; also: nearly all actives have a fitted effect of over 60% in size
Target sequence (P51450 whole entry, looked up, the tested form may be a part): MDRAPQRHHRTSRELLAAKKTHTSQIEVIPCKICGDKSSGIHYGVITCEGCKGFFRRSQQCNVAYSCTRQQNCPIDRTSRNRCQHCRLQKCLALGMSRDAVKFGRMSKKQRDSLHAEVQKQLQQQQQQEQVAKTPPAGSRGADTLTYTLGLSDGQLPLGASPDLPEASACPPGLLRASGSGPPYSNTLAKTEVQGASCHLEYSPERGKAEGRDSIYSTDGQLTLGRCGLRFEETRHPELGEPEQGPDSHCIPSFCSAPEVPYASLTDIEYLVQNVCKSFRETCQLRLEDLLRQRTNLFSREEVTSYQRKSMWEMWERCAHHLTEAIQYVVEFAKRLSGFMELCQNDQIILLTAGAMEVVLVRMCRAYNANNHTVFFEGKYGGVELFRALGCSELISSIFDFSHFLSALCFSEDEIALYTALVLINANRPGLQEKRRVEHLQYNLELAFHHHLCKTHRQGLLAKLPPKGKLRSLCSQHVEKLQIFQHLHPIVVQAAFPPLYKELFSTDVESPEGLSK
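Luminescence from a UAS-regulated Photinus luciferase reporter in stably transfected Drosophila Schneider cells is measured; decreased signal marks ROR gamma inhibition. Fusion expression is induced by 700 uM copper sulfate for 20 hr.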
VP16 counter = VP16 counterscreen qHTS for inhibitors of ROR gamma transcriptional activity; Drosophila S2 Gal4-VP16 UAS-luciferase, luminescence, 20 h; Potency, µM (titrated, usually from 53.6 µM), for inactives: at the top dose activity, negative = inhibition, usual class: inhibitors; 310,000 compounds, 3.5% hits; AID 2546, 2010;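 also: Gal4-VP16 expression switched on by copper sulfate through the metallothionein promoter; nearly all actives have a fitted effect of over 50% in size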
ALOX12 inh = Primary qHTS assay for inhibitors of human arachidonate 12S-lipoxygenase (ALOX12): Round 2. purified 12hLO, xylenol orange hydroperoxide absorbance. Potency, µM (series often up to 108 µM), without a hit: at the top dose activity change, negative = inhibition, actives largely listed as inhibitors. Polyunsaturated fatty acid lipoxygenase ALOX12 (Homo sapiens), P18054. 580,000 compounds, 1.1% hits
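Purified human 12hLO at 150 nM in 25 mM Hepes, 0.01% Triton X-100, pH 7.0, preincubated 15 min at room temperature with compound. Reaction started with 40 uM arachidonic acid, 30 min at room temperature. Hydroperoxide measured by Fe-xylenol orange, 573/405 nm absorbance ratio.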
The depositor's hits bear a star; ? = inconclusive; / = no result given; [ ] = another dose, or the depositor's remark. A selection: hits, their analogues and other compounds. The true share with any hit is near 15%. Calls follow the shape of the dose curve; as a rule, active = well fitted curve in the direction sought with a large enough effect; inconclusive = small, poorly fitted or top-dose-only effect, or another doubt; inactive = no such curve, though single readings can be large; an effect the other way counts as inactive or inconclusive. % is scaled to controls: 0 for no effect and ±100 for the full control effect; potency is read from the fitted curve at half-maximal effect.

SMILES | TDP1 cell noCPT | ELG1 repair inh | TDP1 cell CPT | RORg inh | VP16 counter | ALOX12 inh
C=CC[C@@H](CC(=O)N(CCO)Cc1ccccc1)C(=O)NC[C@H](OC(=O)[C@@H](CC=C)CC(=O)OC(C)(C)C)c1ccccc1 | -79% | 21µM* | 21µM* | / | / | -16%
O=C1CN(C(=O)c2cn(Cc3ccccc3)c3ccccc23)CCN1 | / | / | / | / | / | -16%
COCc1cn(C[C@H]2C[C@@H]3CCN2C[C@@H]3C(=O)NCc2ccco2)nn1 | / | / | / | / | / | 3%[176 µM]
Cn1cccc1/C=C1\C(=O)NC(=O)N(Cc2ccccc2)C1=O | 2.1µM* | ? | 5.8µM* | -16% | 3% | -29%
Cc1ccc2c(n1)N(C)[C@H](CO)CCN(C1COC1)C2 | / | / | / | / | / | 9%[176 µM]
Cc1ccc(C)c(N2CCN(C(=O)C3CCN(Cc4nc(-c5cccc(Cl)c5)oc4C)CC3)CC2)c1 | 6.5µM* | / | 9.2µM* | / | / | ?
Cc1cccc(C)c1-n1nnnc1C(c1ccnc2ccccc12)N1CCC2(CC1)C(=O)NCN2c1ccccc1 (stereo unspecified) | 15µM* | / | 23µM* | / | / | ?
COc1cccc(/C=C/c2nc3ccccc3c(=O)n2-c2ccc(Cl)cc2)c1OC | ? | / | 15µM* | / | / | -25%
Cc1ccccc1-n1c(Cn2ncc3c(N)ncnc32)nc2cccc(C)c2c1=O | / | / | / | / | / | -21%[57.4 µM]
O=C(C1CCCCC1)N1C[C@@H]2C[C@H](C1)c1c(-c3ccc(Cl)cc3)ccc(=O)n1C2 | / | / | / | / | / | 4%[176 µM]
O=C(N/N=C/C1C(=O)NC(=S)N(c2ccccc2)C1=O)c1cc(Br)c(O)c(Br)c1 (stereo unspecified) | ? | 11% | 16µM* | -3% | -5% | ?
COCCN1C[C@H]2CN(CC3CC3)CCN2C1=O | / | / | / | / | / | -3%[176 µM]
Brc1ccccc1 | 17% | 11% | 17% | 14% | -15% | 7%
O=C(C1CCCCC1)N1Cc2ccccc2-n2nncc2C1 | -111% | / | -104% | / | / | -4%
COc1ccc(C2SCC(=O)Nc3[nH]ncc32)cc1OC1CCCC1 (stereo unspecified) | / | / | / | / | / | -1%
CCCCn1cc[n+](C)c1 | / | / | / | ? | -7% | /
CC(C)n1nc(-c2cc3cc(O)ccc3[nH]2)c2c(N)ncnc21 | 0.17µM* | / | 0.094µM* | / | / | -8%[22.9 µM]
COc1ccc(-c2c(C(F)(F)F)oc3cc(OC(=O)N(C)C)ccc3c2=O)cc1 | / | / | / | / | / | -18%
NS(=O)(=O)c1ccc(-c2ccc(C=C3C(=O)NC(=S)NC3=O)o2)cc1 | / | 6% | / | 7% | 8% | ?
COC(=O)C1=C(c2ccc(F)cc2F)C[C@@H]2CC[C@H]1N2C(=O)NCCOc1ccccc1 | ? | -11% | 23µM* | / | / | 9%
COCc1cc(C)c(C#N)c(=S)[nH]1 | 0.82µM* | 9% | 1.2µM* | 4µM* | ? | /
CSc1ncc(CN2CCCC(C(=O)c3cccc(Cl)c3)C2)cn1 (stereo unspecified) | ? | -16% | 21µM* | 41% | -5% | -14%
CCOC(=O)N1C(C)CN(/[N+]([O-])=N/Oc2ccc([N+](=O)[O-])cc2[N+](=O)[O-])CC1C (stereo unspecified) | / | / | / | 11µM* | ? | /
O=C1NC(=O)C(CCc2ccncc2)(Cc2ccc3c(c2)OCO3)C(=O)N1CCc1ccccc1 (stereo unspecified) | 21µM* | ? | ? | ? | -3% | -5%
O=C1NC(=O)C(=Cc2ccccc2[N+](=O)[O-])C(=O)N1 | 16µM* | / | 15µM* | / | / | ?
SMILES | TDP1 cell noCPT | ELG1 repair inh | TDP1 cell CPT | RORg inh | VP16 counter | ALOX12 inh
O=P(Oc1ccccc1)(Oc1ccccc1)C(Nc1ccccc1)c1ccccc1 (stereo unspecified) | 16µM* | 21µM* | ? | 15% | -12% | 9%
Cc1oc2cc3oc(=O)c(CCC(=O)N4CCCCC4)c(C)c3cc2c1C | 23µM* | / | 12µM* | / | / | 6%
O=C(CCn1cccn1)N1C[C@H](c2cccc(F)c2F)[C@@H]2[C@H]1C1CCN2CC1 | / | / | / | / | / | -31%
O=c1c2ccccc2nc(/C=C/c2ccc(O)cc2)n1-c1ccccc1O | ? | ? | ? | 23% | 10% | ?
CC1=NOC2(CCN(Cc3cccnc3)C2)C1 (stereo unspecified) | / | / | / | / | / | 41%[176 µM]
O=C1NCN(c2ccccc2)C12CCN(C(c1ccccc1)c1nnnn1-c1ccc3c(c1)OCCO3)CC2 (stereo unspecified) | ? | / | ? | / | / | -15%
O=c1[nH]c2ccccc2c(=O)n1-c1cccc(Cl)c1 | -3% | 20% | -24% | -2% | -2% | 0%
CN(C)C(=O)Oc1ccc(C(=O)c2ccccc2)cc1 | -8% | ? | -6% | 34% | 27% | 6%
COC(=O)c1c(-c2ccc(Cl)cc2)noc1N1CCN(c2ccc(C(C)=O)cc2)CC1 | 21µM* | / | ? | / | / | -8%
O=Cc1c(C(=O)O)n(Cc2ccc(Cl)cc2)c2ccccc12 | -9% | 2% | 5% | 6% | -12% | 11µM*
CCN1[C@H](C(=O)OC)[C@@H](CO)[C@@H]2Cn3c(ccc(Br)c3=O)[C@@H]21 | / | / | / | / | / | -12%
COc1ccc(NC(=S)NC(NC(=O)CF)C(Cl)(Cl)Cl)cc1[N+](=O)[O-] (stereo unspecified) | 4% | 2% | 4% | -13% | -5% | ?
CC(=O)Nc1ccc(CC(=O)N2CCN(Cc3ccccc3)CC2)cc1 | -8% | 2% | 4% | -7% | 10% | 13%
C#C[C@]1(O)CCC2C3C(=O)C=C4C(Cl)=CCC[C@]4(C)C3CC[C@@]21C (stereo partly specified) | 10µM* | / | 16µM* | / | / | -4%
FC(F)(F)Oc1ccc(NC2=NCCCS2)cc1 | -24% | 21% | -21% | -28% | 20% | /
COc1ccc2c(C)c(CCC(=O)N3C[C@H]4C[C@@H](C3)c3cccc(=O)n3C4)c(=O)oc2c1 | -22% | 26% | -2% | -14% | -4% | -6%
